# In PubChem BioAssay (NCATS):
# Results filed as inconclusive are left out. Where a call stands in place of a potency, no number is given. Active and inactive are the calls of the source. Calls come from the whole dose curve; as a rule, active = well fitted inhibition curve with a large enough effect; inconclusive = small, poorly fitted or top-dose-only effect; inactive = flat fitted curve, though single readings scatter.
# Test system: CP305
# Assay: qHTS profiling for inhibitors of Plasmodium falciparum proliferation (AID 504749); note: nearly all actives have a fitted effect of over 60% in size
# Conditions: P. falciparum in erythrocytes, SYBR Green DNA, 72 h; series mostly up to 28.7 µM
# Outline: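 Fluorescence of SYBR Green-bound parasite DNA, read at 485/535 nm, served as the growth measure. Infected erythrocytes were cultured with compound 72 h; artemisinin (0.29 uM) and DMSO wells defined the normalization range.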
# Potency is the fitted concentration of half-maximal effect.
row,SMILES,Potency
1,CCCCCCCCCCCCCCCC(=O)OC[C@H](O)[C@H]1OC[C@@H](O)[C@@H]1O,inactive
2,CCCCC(=O)OCC(=O)[C@]1(O)Cc2c(O)c3c(c(O)c2[C@H](OC2CC(NC(=O)C(F)(F)F)C(O)C(C)O2)C1)C(=O)c1c(OC)cccc1C3=O (some centres not stated),4.78 µM (active)
3,C[C@H]1OC(OC2C(O)[C@@H](O)C(OC3C(O)[C@@H](O)C(O)O[C@@H]3CO)O[C@@H]2CO)[C@H](O)C(O)C1N[C@H]1C=C(CO)[C@@H](O)[C@H](O)C1O (some centres not stated),inactive
4,CCN(CC)CC(=O)Nc1c(C)cc(C)cc1C,inactive
5,CC(=O)N[C@H]1[C@H](O[C@@H]2c3ccc(c(Cl)c3)Oc3cc4cc(c3O[C@@H]3O[C@H](CO)[C@@H](O)[C@H](O)C3C)Oc3ccc(cc3Cl)C[C@H]3NC(=O)[C@@H](N)c5ccc(O)c(c5)Oc5cc(O)cc(c5)[C@H](NC3=O)C(=O)N[C@H]4C(=O)N[C@H]3C(=O)N[C@@H]2C(=O)N[C@@H](C(=O)O)c2cc(O)cc(O[C@H]4O[C@H](CO)[C@@H](O)C(O)[C@@H]4O)c2-c2cc3ccc2O)O[C@H](CO)[C@@H](O)[C@@H]1O (some centres not stated),inactive
6,NC(=O)c1ncn(C2OC(CO)C(O)C2O)c1N (configuration not stated),inactive
7,C[C@H]1[C@@H](OC(=O)CCC(=O)O)OC2OC3(C)CC[C@H]4[C@H](C)CC[C@@H]1[C@@]24OO3 (some centres not stated),0.006 µM (active)
8,CC1(Cn2ccnn2)[C@H](C(=O)O)N2C(=O)C[C@H]2S1(=O)=O (some centres not stated),inactive
9,CN(C)CC/C=C1\c2ccccc2COc2ccc(CC(=O)O)cc21,inactive
10,CCCC(=O)O[C@]1(C(=O)COC(C)=O)CC[C@H]2C3C[C@H](F)C4=CC(=O)C=CC4(C)[C@@]3(F)[C@@H](O)CC21C (some centres not stated),inactive
11,OCCN1CC(O)C(O)C(O)C1CO (configuration not stated),inactive
12,COc1cc2c(cc1O)CCN[C@@]21CS[C@H]2c3c(OC(C)=O)c(C)c4c(c3C(COC1=O)N1C2C2c3c(cc(C)c(OC)c3O)CC([C@@H]1O)N2C)OCO4 (some centres not stated),0.0005 µM (active)
13,CC(CCC(=O)O)C1CCC2C3C(=O)C[C@@H]4CC(=O)CC[C@@]4(C)C3CC(=O)[C@]12C (some centres not stated),inactive
14,C[n+]1c2cc(N)ccc2cc2ccc(N)cc21,0.757 µM (active)
15,O=C(OC[C@@H]1O[C@@](O)(COC(=O)c2cccnc2)[C@H](OC(=O)c2cccnc2)[C@H]1OC(=O)c1cccnc1)c1cccnc1,inactive
16,O=[N+]([O-])O[C@H]1CO[C@H]2[C@@H]1OC[C@H]2O,inactive
17,COc1cccc(OC)c1C(=O)NC1C(=O)N2C1SC(C)(C)C2C(=O)O (configuration not stated),inactive
18,NC[C@@H]1O[C@H](OC2[C@@H](CO)O[C@@H](OC3[C@H](O)[C@H](N)C[C@H](N)[C@H]3OC3O[C@H](CO)[C@@H](O)[C@H](O)[C@@H]3N)[C@H]2O)C(N)[C@H](O)[C@@H]1O (some centres not stated),inactive
19,Cc1ccc(S(=O)(=O)NC(=O)NC(C)Cc2ccccc2)cc1 (configuration not stated),inactive
20,OCCOC[C@H]1O[C@H](OCCO)[C@H](OCCO)[C@@H](OCCO)[C@@H]1OCCO (tested in a mixture with another compound),inactive
21,C[S+](C)CC[C@H](N)C(=O)O,inactive
22,CC[C@@H]1/C=C(\C)C[C@H](C)C[C@H](OC)[C@H]2O[C@@](O)(C(=O)C(=O)N3CCCC[C@H]3C(=O)O[C@H](/C(C)=C/[C@@H]3CC[C@H](Cl)[C@H](OC)C3)[C@H](C)[C@@H](O)CC1=O)[C@H](C)C[C@@H]2OC,inactive
23,NC(=O)C1CC2(NC(=O)NC2=O)c2cc(F)ccc2O1 (configuration not stated),inactive
24,CN1[C@@H]2CC[C@@H]1CC(OC(=O)[C@H](CO)c1ccccc1)C2 (some centres not stated),inactive
25,CC[C@@]1(O)C[C@H](O[C@H]2C[C@@H](N(C)C)[C@@H](O[C@H]3C[C@@H](O)[C@@H](O[C@H]4CCC(=O)[C@@H](C)O4)[C@@H](C)O3)[C@@H](C)O2)c2c(cc3c(c2O)C(=O)c2c(O)cccc2C3=O)[C@H]1C(=O)OC,0.601 µM (active)
26,CCCCCCCCCCCC(=O)OCC(O)C1OCC(O)C1O (configuration not stated),inactive
27,C/C1=C2/[N-]C(C(CC(N)=O)[C@@]2(C)CCC(=O)NCC(C)OP(=O)([O-])O[C@H]2[C@@H](O)[C@@H](n3cnc4cc(C)c(C)cc43)O[C@@H]2CO)[C@]2(C)N=C(/C(C)=C3N=C(/C=C4N=C1C(CCC(N)=O)C\4(C)C)[C@@H](CCC(N)=O)[C@]\3(C)CC(N)=O)[C@@H](CCC(N)=O)[C@]2(C)CC(N)=O.CC(=O)O.[Co] (some centres not stated),inactive
